Experimental data from PubChem BioAssay AID1259309 (ICCB-Longwood Screening Facility, Harvard Medical School, 2017).
Among all 330,000 compounds or so, about 1,800 (0.55%) were called active. The sample holds actives, similar compounds and a random draw of the others, so the mix is not that of the screen. Values without a mark were called inactive. Rule as the data show it: active = growth inhibition above about 68%; inactive = the rest.

Assay: growth inhibition of ugtP-null S. aureus, primary screen, RN4220 ugtP deletion, OD600 (AID 1259309);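 also: plate controls were untreated wells for no effect and antibiotic for full effect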
Conditions: 16 h, active compounds read high

SMILES	growth inhibition
COc1ccc(C=CC2=CCN(Cc3ccc(OC)cc3)CC2)cc1	1.66%
COc1cc(C(=O)NN=Cc2cn(Cc3cccc(F)c3)c3ccccc23)ccc1O	-6.8%
COc1ccc(C=NNC(=O)CN2CCCC2)cc1	3.93%
CCc1ccc2c(c1)C(=O)C[C@]1(CCCC(C)C1)O2 (some centres not stated)	5.31%
CCN(CC)c1ccc(C=NNC(=O)c2c[nH]c3ccccc23)cc1	-5.72%
Cc1ccc(O)c(-c2cc(C(=O)Nc3c(C)n(C)n(-c4ccccc4)c3=O)[nH]n2)c1	2.72%
CCCCCCCCn1c2c(c(=N)c3c1CCC3)CCCC2	100% (active)
CC(C)=CCc1ccc(O)c(=O)cc1C(C)C	-4.82%
COc1ccc(C(C)=NNC(=O)c2cccc(S(=O)(=O)N3CCCC3)c2)c(O)c1	4.49%
O=C(COC(=O)C=Cc1ccccc1)Nc1cc(C(F)(F)F)ccc1N1CCOCC1	-9.22%
C/C(C=NNC(=O)c1nnn(-c2nonc2N)c1C(C)C)=C\c1ccccc1	-3.08%
O=C(NC(=S)NC1CCCCC1)c1ccc(Cl)cc1	82.7%
Cc1ccc(NC(=S)NN=C2CC(C)(C)Oc3ccc(O)cc32)cc1	-1.6%
Nc1nonc1C(=O)NN=Cc1ccc([N+](=O)[O-])o1	70.5%
Cc1cc(C)nc(N=C(N)Nc2ccc(SC(F)F)cc2)n1	20%
O=C(Nc1ccc2ccccc2c1)/C(=C/c1cccc(Br)c1)NC(=O)c1ccco1	-9.2%
CCOC(=O)CN1C(=O)NC(c2ccco2)C(C(C)=O)=C1C (configuration not stated)	-0.836%
Brc1ccccc1C1Nc2cccc3cccc(c23)N1	-4.74%
O=C(C=Cc1ccccc1Cl)Nc1ccncc1	-22.9%
NC(=O)CC1NC(=O)C(CCC(=O)O)NC(=O)c2cc([N+](=O)[O-])cc(I)c2NCCCC(C(N)=O)NC1=O (configuration not stated)	5.02%
C#CCOCCOCCOCCNc1nc(N2CCN(C(=O)C(CCCCN)n3cc(CCCC)nn3)CC2)nc(N2CCN(C(=O)C(C(C)CC)n3cc(CCCN=C(N)N)nn3)CC2)n1 (configuration not stated)	11.2%

SMILES	growth inhibition
O=C(NC1CC(=NO)c2cc3c(cc21)OCO3)C(F)(F)F (configuration not stated)	3.72%
COc1ccc(OC)c(C(C)NC(=S)Nc2ccc(S(=O)(=O)Nc3ncccn3)cc2)c1 (configuration not stated)	6.82%
O=C(/C=C/c1ccco1)NC(=S)Nc1ccccc1Br	90.7% (active)
N#CC(=NNc1ccc(Cl)cc1)C(=O)c1ccccc1	99.4% (active)
Cc1nc2cc(NC(=O)CSc3nc4c(C)cccc4cc3C#N)ccc2s1	96.5% (active)
O=C(/C=C/c1ccc([N+](=O)[O-])o1)NNC(=O)c1ccc(F)cc1	98.7% (active)
Cc1nn(-c2ccccc2)c(C)c1C=NNC(=O)c1cc(-c2ccc(Br)s2)[nH]n1	-11.7%
C=CCn1c(N=Cc2ccc(OC)cc2)nc2ccccc21	7.61%
Cn1c(SCC(=O)NN=Cc2ccc([N+](=O)[O-])s2)nnc1-c1ccccc1	100% (active)
CC(=O)Nc1ccc(C(=O)NN=CC2CC3C=CC2C3)cc1 (configuration not stated)	9.12%
COc1ccc(C(=O)Nc2ccccc2C(=O)NN=Cc2ccccc2OC)cc1	10.4%
CC(C)=CCc1c(O)c(CC=C(C)C)c2occ(-c3ccc(O)cc3)c(=O)c2c1O	98.5% (active)
CC(C)NC(=O)N(C)CC1Oc2ccc(NC(=O)Nc3ccc(C(F)(F)F)cc3)cc2CC(=O)N(C(C)CO)CC1C (configuration not stated)	-1.09%
COC(=O)C1=C(c2ccc3ccccc3c2)CC2CCC1N2C(=O)NCc1ccc(F)cc1 (configuration not stated)	12%
CC(=NNC(=O)c1ccco1)c1ccc(NC(=O)C(F)(F)F)cc1	0.661%
CCC(=O)Nc1cccc(C2=NOC3(C2)CC(C(N)=O)N(C(=O)COc2ccc(Cl)cc2)C3)c1 (configuration not stated)	3.89%
COc1cc(C=NNC(=S)NCCN2CCOCC2)ccc1O	11.5%
CCC(=O)N(C)CCc1cc2c(c(OC)c1C=NNC(=O)c1ccccc1O)OCO2	9.87%
COc1cccc(C=NNC(=O)c2ccccc2NC(=O)c2ccco2)c1OC	17.5%
O=[N+]([O-])c1cc(C=NNC(=Nc2ccccn2)c2ccccn2)ccc1O	66.8%
COCCN=C1NC(c2cccc(C(F)(F)F)c2)C(C(=O)OC)=C(C)N1Cc1ccccc1 (configuration not stated)	-23%

SMILES	growth inhibition
CC(Oc1ccc2ccccc2c1)C(=O)NNC(=S)NC(=O)c1ccco1 (configuration not stated)	91.7% (active)
CCCOC(=O)Nc1sc2c(c1C(=O)OCC)CCC2	91.5% (active)
CC(=O)c1cnc(-c2ccccc2)s1	-8.03%
Cc1ccsc1C(=O)OCC(=O)c1cc(C)n(CC2CCCO2)c1C (configuration not stated)	0.578%
COc1ccc2c(c1)OC(O)(C(F)(F)C(F)F)CC2=O (configuration not stated)	99.4% (active)
CCOc1cc(C=NNC(=O)c2cccc(S(=O)(=O)N3CCOCC3)c2)ccc1OCC(=O)N(C)C	7.71%
CCCc1ccc(OCC(=O)NNC(=S)NC(=O)c2ccco2)cc1	96% (active)
O=C(CSc1nc2ccccc2n1Cc1ccc(Cl)cc1)NN=Cc1ccccc1C(=O)O	0.317%
COc1ccccc1C(=O)Nc1ccccc1C(=O)Nc1ccccc1	6.78%
CCCCNC(=S)N(C)N=Cc1c(F)c(F)c(F)c(F)c1F	4.66%
O=C(Nc1nnc(-c2ccco2)o1)c1ccc(S(=O)(=O)N2CCOCC2)cc1	11.9%
O=C(OCC(=O)c1c[nH]c2ccccc12)c1cccc(O)c1	-15.2%
COc1ccc(Cl)cc1NC(=O)CN(C)C(=O)CNC(=O)C12CC3CC(CC(C3)C1)C2	-1.84%
CC(=NNC(=O)c1cc(-c2ccc(Br)s2)[nH]n1)c1ccncc1	-6.85%
O=C(Oc1ccc(C=NNc2ccccc2)cc1)c1ccccc1	-8.03%
Cc1c(CN2CCC(CO)(CCOc3ccccc3)CC2)[nH]c2ccc(Cl)cc12	95.4% (active)
Oc1ccccc1C=NNc1cccc2cccnc12	83% (active)
CCN1C(=O)C2C(C1=O)C(c1ccccc1)N1C(=O)c3ccccc3NC(=O)C21 (configuration not stated)	-13.8%
OCc1ccc(OCCCOc2cccc3cccnc23)cc1	-3.52%
COc1ccc(O)c(C=NNC(=O)CN2CCS(=O)(=O)CC2)c1	-0.335%
